Hits are enriched below; roughly 5.4% of the tested compounds scored in any of these assays.
MIN6 prolif – MIN6 beta-cell proliferation induction. MIN6 cells proliferation, ATPlite luminescence, 48 h; cells starved in 0.2% serum; 100% = growth in 10% serum. proliferation, % at 10 µM. actives 0.29% (n = 330,000). AID 2380;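 active = compounds whose signal lies at least 3.5 SD above the mean of all wells on their plate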;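 note: 0% = DMSO-treated cells in low-serum medium and 100% = 10% serum control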
Exocytosis inh – blocks lytic granule exocytosis. TALL-104 LAMP-1 surface exposure, flow cytometry; cells stimulated with thapsigargin and PMA. inhibition, % at 10 µM. actives 0.66% (n = 360,000). AID 651702;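 active = inhibition above about 55%, limit read from the data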
JMJD2C inh – human JMJD2C demethylase inhibition | Q9H3R0 | GST-JMJD2C(1-420) H3K9me3 demethylation, DELFIA europium | inhibition, % at 2.35 µM | actives 0.069% (n = 330,000);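 active = more than half of a compound's replicate wells show inhibition beyond 50%, single wells judged on their own value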;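 note: signal counts dimethyl H3K9 product captured on neutravidin plate; 0% = median of DMSO wells and 100% = 0.3 times that DMSO median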
Target sequence (Q9H3R0 1-420 limits assumed): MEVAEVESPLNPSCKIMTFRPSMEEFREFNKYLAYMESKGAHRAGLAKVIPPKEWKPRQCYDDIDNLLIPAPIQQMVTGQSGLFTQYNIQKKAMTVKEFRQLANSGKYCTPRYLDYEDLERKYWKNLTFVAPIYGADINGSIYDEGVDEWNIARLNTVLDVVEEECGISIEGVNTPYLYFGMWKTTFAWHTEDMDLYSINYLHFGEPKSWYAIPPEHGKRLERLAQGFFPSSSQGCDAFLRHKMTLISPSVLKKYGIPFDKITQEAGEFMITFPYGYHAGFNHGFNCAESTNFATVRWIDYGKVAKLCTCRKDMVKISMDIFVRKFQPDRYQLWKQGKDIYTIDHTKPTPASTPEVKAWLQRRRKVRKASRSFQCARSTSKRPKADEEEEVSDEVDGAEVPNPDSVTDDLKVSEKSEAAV
M18AAP inhibitor – PfM18AAP enzyme inhibition; AID 1822; actives 1.2% (n = 290,000); recombinant PfM18AAP, H-Glu-NHMec fluorogenic cleavage; inhibition, % at 7.35 µM;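 active = inhibition above the campaign mean inhibition over all tested compounds plus 3 SD, cut at about 28% in these data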;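 note: 0% = plate median of test compound wells and 100% = 2 mM ZnCl2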
SMARCA2 activ – activators of SMARCA2 function. MG213 cells, MMTV-luciferase reporter, dexamethasone, overnight. activation, % at 9.1 µM. actives 1% (n = 370,000). AID 652017; in the data active = activation above about 7.8%;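 note: 0% = vehicle wells and 100% = reference activator wells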
ALR inh – human ALR oxidase inhibition via reduced H2O2. purified ALR, DTT oxidation, H2O2 HRP-luminol luminescence. inhibition, % (no concentration beside the values). actives 3.8% (n = 290,000). AID 485317;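 active = mean replicate inhibition above about 79%, with every replicate also reaching it, limit read from the data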
Target sequence (P55789 whole entry, looked up): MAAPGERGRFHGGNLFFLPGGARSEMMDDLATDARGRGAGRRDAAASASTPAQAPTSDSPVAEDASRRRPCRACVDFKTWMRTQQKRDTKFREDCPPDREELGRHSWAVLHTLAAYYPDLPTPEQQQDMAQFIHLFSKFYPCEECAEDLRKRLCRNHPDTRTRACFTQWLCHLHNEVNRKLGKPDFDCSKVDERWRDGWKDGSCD
SMARCA2 conf – confirmation of SMARCA2 (BRM) function activators; actives 30% (n = 3,500); MG213 cells, MMTV-luciferase with dexamethasone, luminescence, overnight; MG213 cells expressing E1A, Rb sequestered; DMSO wells 0%, reference activator 100%; shares compounds with SMARCA2 activ; activation, % at 9.1 µM;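 active = activation above its plate's cutoff, the mean activation of tested wells plus 3 SD, cut at about 7.9% in these data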
GAL4-VP16 Luc – activates GAL4-VP16 luciferase, flagging SMARCA2 activator hits; shares compounds with SMARCA2 activ; HEK293 GAL4-VP16 pG5luc reporter, luciferase luminescence; scaled: DMSO wells 0%, SAHA wells 100%; activation, % at 9.1 µM; actives 41% (n = 3,500); AID 686939;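 active = activation above the solvent-only control well mean plus 3 SD, averaged across control plates, cut at about 5.2% in these data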
Active calls of the source: *; ! = repeats disagree.

What do the screens show for `COC(=O)[C@]12C[C@H](CC(=O)NCCC(C)C)C(=O)N(Cc3ccccc3)C1=C[C@H](C1CCCC1)O[C@@H]2C`?
SMARCA2 activ: -7

How did Cc1cccc(NC(=O)CNC(=O)[C@@H](Cc2ccccc2)NC(=O)[C@H]2O[C@@H](n3ccc(=O)[nH]c3=O)[C@H](O)[C@@H]2O)c1C do in these assays?
SMARCA2 activ: -5

Results for CC(=O)CC[C@@H]1CC[C@]2(CCCN(C(=O)c3ccc4ccccc4n3)C2)O1 ?
SMARCA2 activ: 3

Results for C=CCN=C1NC(c2cccc(F)c2)C(C(=O)OC)=C(C)N1Cc1cccc(C(F)(F)F)c1 (stereo unspecified) ?
SMARCA2 activ: -3

What do the screens show for `COC(=O)[C@H]1C[C@@]2(N3CCCC3)c3ccccc3N(C(=O)OC(C)(C)C)[C@H]2N1C(=O)OC(C)(C)C`?
SMARCA2 activ: 0

What do the screens show for `O=C(NC1CCN(Cc2ccccc2)CC1)c1cccc(OC(F)F)c1`?
MIN6 prolif: 0; Exocytosis inh: 6; JMJD2C inh: -27; M18AAP inhibitor: -11; SMARCA2 activ: 10*; ALR inh: -6; SMARCA2 conf: 6; GAL4-VP16 Luc: 0

What do the screens show for `Nc1cc(=O)[nH]c(SCc2nnnn2-c2ccc(Cl)cc2)n1`?
MIN6 prolif: 0; Exocytosis inh: -2; JMJD2C inh: 4; M18AAP inhibitor: -1; SMARCA2 activ: 9.4*; ALR inh: 0; SMARCA2 conf: 3; GAL4-VP16 Luc: 0

How did CC(C)Oc1cccc(-c2n[nH]c(=S)n2N=Cc2ccc(OCc3ccccc3)cc2)c1 do in these assays?
SMARCA2 activ: -1

How did O=C(/C=C/c1ccc2c(c1)OCO2)Nc1cccnc1 do in these assays?
MIN6 prolif: -4; Exocytosis inh: 2; JMJD2C inh: 4; M18AAP inhibitor: 10; SMARCA2 activ: 13*; ALR inh: -17; SMARCA2 conf: 5; GAL4-VP16 Luc: 5.6*

Results for CC(=O)Nc1ccc2c(c1)C(=O)c1ccccc1C2=O ?
MIN6 prolif: -2; Exocytosis inh: 4; JMJD2C inh: 5; M18AAP inhibitor: 1; SMARCA2 activ: 9.4*; ALR inh: -26; SMARCA2 conf: 19*; GAL4-VP16 Luc: 11*

Results for CC(=O)c1ccc(NC(=O)c2ccc([N+](=O)[O-])o2)cc1 ?
MIN6 prolif: -4; Exocytosis inh: 9; JMJD2C inh: 15; M18AAP inhibitor: 0; SMARCA2 activ: 9.4*; ALR inh: -33; SMARCA2 conf: 19*; GAL4-VP16 Luc: 4

Results for Cc1cc(C)c2c(N)c(-c3nc4ccccc4[nH]3)sc2n1 ?
MIN6 prolif: -1; Exocytosis inh: 0; JMJD2C inh: 1; M18AAP inhibitor: -2; SMARCA2 activ: 9.2*; ALR inh: 16; SMARCA2 conf: 8.7*; GAL4-VP16 Luc: 10*

Results for O=C(c1cc(C2CC2)on1)N(C1CCCCC1)C1CCCCC1 ?
SMARCA2 activ: -2

Results for COC(=O)[C@]12C[C@H](CC(=O)NCc3ccc(OC)c(OC)c3)C(=O)N(CCC3=CCCCC3)C1=C[C@H](COCc1ccccc1)O[C@@H]2C ?
SMARCA2 activ: -5

What do the screens show for `O=C(Cc1ccccc1Cl)Nc1cc(S(=O)(=O)N2CCOCC2)ccc1N1CCOCC1`?
MIN6 prolif: 0; Exocytosis inh: -4; SMARCA2 activ: 8.0*; ALR inh: 1; SMARCA2 conf: 4; GAL4-VP16 Luc: 0

How did Cc1occc1C(=O)N/N=C/c1cnn(C)c1C do in these assays?
MIN6 prolif: -2; Exocytosis inh: 10; JMJD2C inh: inconclusive; M18AAP inhibitor: -9; SMARCA2 activ: 8.8*; ALR inh: -1; SMARCA2 conf: 4; GAL4-VP16 Luc: 5

Results for CCN(CC)S(=O)(=O)c1ccc(N2CC(C(=O)NCc3ccc4c(c3)OCO4)CC2=O)cc1 (stereo unspecified) ?
MIN6 prolif: -4; Exocytosis inh: 15; JMJD2C inh: -1; SMARCA2 activ: -3; ALR inh: 0

How did COc1ccc(OC)c(S(=O)(=O)N2CCC(C(=O)Nc3ccc(C)c(C)c3)CC2)c1 do in these assays?
MIN6 prolif: -1; Exocytosis inh: 22; JMJD2C inh: -4; M18AAP inhibitor: -4; SMARCA2 activ: -5; ALR inh: -5

What do the screens show for `COc1cc(/C=C(\C#N)c2nc3ccccc3[nH]2)cc(OC)c1O`?
Exocytosis inh: -1; JMJD2C inh: -24; M18AAP inhibitor: 9; SMARCA2 activ: 8.2*; ALR inh: 99*; SMARCA2 conf: 5; GAL4-VP16 Luc: 5.7*

How did Cc1ccc(C2c3c(n[nH]c3C)C(=O)N2c2ccccc2)cc1 (stereo unspecified) do in these assays?
SMARCA2 activ: 3

Results for O=C(O)C1CCCCC1C(=O)Nc1ccc(-c2ccccc2)cc1 (stereo unspecified) ?
MIN6 prolif: -1; Exocytosis inh: -3; JMJD2C inh: -3; M18AAP inhibitor: 1; SMARCA2 activ: 12*; ALR inh: -13; SMARCA2 conf: 1; GAL4-VP16 Luc: -1

How did COC(=O)c1ccc(COc2ccccc2/C=C(\C#N)C(=O)Nc2ccc(C)cc2)cc1 do in these assays?
MIN6 prolif: -2; Exocytosis inh: 2; JMJD2C inh: 16; M18AAP inhibitor: -7; SMARCA2 activ: 8.2*; ALR inh: -9; SMARCA2 conf: -3; GAL4-VP16 Luc: 14*

How did C[C@H]1[C@@H]2C[C@@]3(O[C@H](c4ccc(C(F)(F)F)cc4)N=C3C[C@@H]1c1ccccc1)N(Cc1ccncc1)C2=O do in these assays?
SMARCA2 activ: -6

Results for Cc1n[nH]c(=S)n1/N=C/c1ccc(OCc2ccc(Cl)cc2Cl)cc1 ?
MIN6 prolif: -1; Exocytosis inh: -2; JMJD2C inh: -8; M18AAP inhibitor: 6; SMARCA2 activ: 13*; ALR inh: 0; SMARCA2 conf: 0; GAL4-VP16 Luc: 3

How did Cc1cc(C)c2c(n1)sc1c(N3CCN(CCO)CC3)ncnc12 do in these assays?
MIN6 prolif: 4; Exocytosis inh: 3; JMJD2C inh: 4; M18AAP inhibitor: -12; SMARCA2 activ: 8.5*; ALR inh: 14; SMARCA2 conf: 7; GAL4-VP16 Luc: 1

Results for CCOC(=O)CNC(=O)N(C)[C@H]1C[C@H]2c3[nH]c4c(-c5cccc(C)c5)cccc4c3CCN2C(=O)[C@H]1[C@H](C)O ?
SMARCA2 activ: 4

How did Nc1cccc(Nc2nc(OC(C(F)(F)F)C(F)(F)F)nc(OC(C(F)(F)F)C(F)(F)F)n2)c1 do in these assays?
MIN6 prolif: -5; Exocytosis inh: -2; JMJD2C inh: 2; M18AAP inhibitor: -1; SMARCA2 activ: -3; ALR inh: 0

How did CC(C)c1ccc(NC2CCCN(C(=O)CCn3cnnn3)C2)cc1 (stereo unspecified) do in these assays?
MIN6 prolif: -1; Exocytosis inh: -3; JMJD2C inh: -11; M18AAP inhibitor: 2; SMARCA2 activ: 3; ALR inh: 67
